Drawing on PubChem BioAssay (NCI), this text covers growth inhibition for eight compounds.

A short description of this assay: NCI Yeast Anticancer Drug Screen. Data for the CLN2oe strain (AID 163).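 Note: 0% = growth of vehicle-only control cultures.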 As to conditions: S. cerevisiae CLN2oe strain, hits give high values. On the procedure:
Growth inhibition of yeast strains with defined genetic alterations is measured as a screen for potential anti-cancer activity. Selected strains with alterations in DNA damage repair or cell cycle control were exposed to compounds and growth inhibition was measured relative to vehicle treated controls. The strain used in this assay is CLN2oe

Compounds without any hit were thinned out: in the full panel of roughly 79,000, 15% have a hit. Unmarked numbers belong to inactive results. The source made the active and inactive calls. Cut-off read from the data, not from the text of the source: active = growth inhibition above about 70%; inactive = the rest.

For the compound `C/C(=N/NC(=S)N1CCCCCC1)c1cccc(/C(C)=N\NC(=S)N2CCCCCC2)n1`, the growth inhibition was -4% (at 1.2 µM); -4% (at 3.7 µM); -6% (at 11.0 µM); -5% (at 33.0 µM); 23% (at 100.0 µM).
As for `OCC1OC(OCC(O)C(O)C(O)C(/C=N/Nc2ccccc2)=N/Nc2ccccc2)C(O)C(O)C1O` (stereo not given), the growth inhibition runs as follows: (at 1.2 µM) 4%; (at 3.7 µM) 8%; (at 11.0 µM) 10%; (at 33.0 µM) 9%; (at 100.0 µM) 40%.
The like results for `Cc1nn(-c2cc(Cl)ccc2[N+](=O)[O-])c(C)c1Cl` were, in that order, 1%, 2%, -2%, 4% and 5%.
The like results for `O=C(O)C1CCCCC1c1c2ccc(=O)c(O)c-2oc2c(O)c(O)ccc12` (stereo not given) were, in that order, 15%, 28%, 23%, 67% and 86% (active).
Consider `S=C(N/N=C(/c1ccccc1)c1ccccn1)N1CCCCCC1`, for which the growth inhibition reads like this: (at 1.2 µM) 5%; (at 3.7 µM) 0%; (at 11.0 µM) 4%; (at 33.0 µM) -4%; (at 100.0 µM) 7%.
Consider `O=C(O)c1ccccc1-c1ccccc1C(=O)Nc1ccc2c(c1)Cc1ccccc1-2`, for which the growth inhibition reads like this: (at 1.2 µM) 7%; (at 3.7 µM) 10%; (at 11.0 µM) 20%; (at 33.0 µM) 64%; (at 100.0 µM) 98% (active).
The matching figures for `C[C@@H]1C[C@H]2[C@@H]3CCC4=CC(=O)C=C[C@]4(C)[C@@]3(Cl)[C@@H](Cl)C[C@]2(C)[C@@]1(O)C(=O)COP(=O)(O)O`: -10%, -3%, 7%, -1% and -6%.
The like results for `CCC(=O)c1cccc2ccccc12` were, in that order, -7%, 2%, -6%, -13% and -11%.
